The values below come from PubChem BioAssay (NCI).

The panel holds about 83,000 compounds, 20% with a hit somewhere; the sample as a whole holds those more often.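 The endpoint reported here, percent growth, reads 100 for growth as untreated, 0 for no net growth and -100 for all cells dead.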 A number with no mark means an inactive call. Calls of active or inactive are those of the source. Rule for the calls: active = growth percent below 10; inactive = the rest.

Test systems include SR leukemia; RPMI-8226 leukemia; OVCAR-8 ovarian; OVCAR-5 ovarian; OVCAR-4 ovarian; SK-OV-3 ovarian; IGROV1 ovarian; OVCAR-3 ovarian; HS 578T breast; NCI/ADR-RES ovarian; T-47D breast; BT-549 breast; MDA-MB-435 melanoma; SW-620 colon; MCF7 breast; HCT-116 colon; HCC-2998 colon; KM12 colon.
Experiment in all cases: NCI-60 one-dose screen, 48 h (100 = growth as untreated, 0 = no growth, -100 = all killed)
Common to all, as to conditions: 10 µM

On to `COc1cc(C2C=C(c3ccc(Cl)c(Cl)c3)N=C3SC(C)=CN32)cc(OC)c1OC` (configuration not stated), for which the growth in the assay on SR leukemia was -11.9% (active); in the assay with RPMI-8226 leukemia it was -16.1% (active); in the assay with OVCAR-8 ovarian, 73.1%; in the assay with OVCAR-5 ovarian, 93.2%; in the assay on OVCAR-4 ovarian, 67.8%; in the assay on SK-OV-3 ovarian, 107%. The growth in the assay on IGROV1 ovarian was 85.6%; in the assay on OVCAR-3 ovarian, 79.8%; with HS 578T breast, 100%; with NCI/ADR-RES ovarian, 81.3%; in the assay on T-47D breast it was 51.1%; in the assay on BT-549 breast, 58.7%. In addition, the growth with MDA-MB-435 melanoma is 46.6%; in the assay with SW-620 colon, 50.6%; in the assay on MCF7 breast, 24.6%; with HCT-116 colon it was -25.8% (active); with HCC-2998 colon it was 90.7%; with KM12 colon, 65.1%.

Regarding `CCc1nn2c(-c3cc(OC)c(OC)c(OC)c3)c(-c3cc(OC)c(OC)c(OC)c3)nc2s1`, the growth in the assay on SR leukemia was 61.9%; in the assay on RPMI-8226 leukemia, 71.3%; in the assay with OVCAR-8 ovarian it was 95.6%; in the assay with OVCAR-5 ovarian, 90%; with OVCAR-4 ovarian it was 72.6%; in the assay on SK-OV-3 ovarian it was 59.5%. In addition, the growth with IGROV1 ovarian was 88.8%; in the assay on OVCAR-3 ovarian, 93.4%; with HS 578T breast, 37.1%; with NCI/ADR-RES ovarian, 81.7%; in the assay with T-47D breast, 81.4%; in the assay with BT-549 breast, 89.6%. Besides, the growth in the assay with MDA-MB-435 melanoma was 83.4%; in the assay on SW-620 colon, 86.3%; in the assay with MCF7 breast, 57.4%; in the assay with HCT-116 colon, 71.8%; in the assay on HCC-2998 colon it was 102%; in the assay on KM12 colon, 100%.

For the molecule `COc1ccc(-c2nsc3c2NC(=O)CC3c2cccc(Cl)c2)cc1` (configuration not stated), the growth with SR leukemia was 7.99% (active); in the assay with RPMI-8226 leukemia, 12.4%; in the assay with OVCAR-8 ovarian, 33.7%; with OVCAR-5 ovarian, 32.8%; with OVCAR-4 ovarian, 53.2%; in the assay with SK-OV-3 ovarian, 3.46% (active). Further, the growth in the assay on IGROV1 ovarian is 39.2%; with OVCAR-3 ovarian, 11.4%; with HS 578T breast, 37.6%; in the assay with NCI/ADR-RES ovarian it was 15.7%; with T-47D breast, 35.3%; in the assay on BT-549 breast, 36.5%. Besides, the growth in the assay on MDA-MB-435 melanoma is -12.2% (active); in the assay with SW-620 colon, 25.7%; in the assay on MCF7 breast, 17%; in the assay with HCT-116 colon it was 23.8%; in the assay with HCC-2998 colon, 43.5%; with KM12 colon, 34.6%.

On to `Cc1ccc(S(=O)(=O)Oc2ccccc2-c2ccccc2)cc1`, for which the growth with SR leukemia was 8.73% (active); in the assay with RPMI-8226 leukemia, 34.4%; in the assay on OVCAR-8 ovarian, 41.6%; in the assay on OVCAR-5 ovarian it was 63.6%; with OVCAR-4 ovarian it was 60.7%; in the assay with SK-OV-3 ovarian, 23%. Besides, the growth in the assay with IGROV1 ovarian is 35.6%; in the assay on OVCAR-3 ovarian, -28.1% (active); in the assay on HS 578T breast, -21.5% (active); with NCI/ADR-RES ovarian it was -7.58% (active); with T-47D breast, 37.1%; in the assay on BT-549 breast, 44.3%. Also, the growth is -41.5% (active) in the assay with MDA-MB-435 melanoma; 20.8% in the assay with SW-620 colon; 15.9% in the assay with MCF7 breast; 14.6% in the assay on HCT-116 colon; 46.3% with HCC-2998 colon; 15.6% in the assay with KM12 colon.

Take `COc1ccc(-c2nc(-c3ccccc3)c(-c3ccccc3)[nH]2)cc1OC1CCCC1`: the growth was 41.9% in the assay with SR leukemia; 56.6% in the assay on RPMI-8226 leukemia; 74.9% with OVCAR-8 ovarian; 82.7% in the assay with OVCAR-5 ovarian; 81.6% in the assay on OVCAR-4 ovarian; 89.3% with SK-OV-3 ovarian. The growth in the assay with IGROV1 ovarian was 105%; in the assay on OVCAR-3 ovarian, 81.4%; in the assay with HS 578T breast it was 86.5%; in the assay on NCI/ADR-RES ovarian, 79.5%; with T-47D breast it was 35.1%; with BT-549 breast it was 81.9%. The growth in the assay on MDA-MB-435 melanoma is 78.9%; in the assay on SW-620 colon, 82.6%; with MCF7 breast it was 78.7%; in the assay with HCT-116 colon, 73.6%; in the assay on HCC-2998 colon it was 69.7%; with KM12 colon, 43.5%.

With `COc1cc(Nc2ccnc(N3CCN(c4ccnc5cc(Cl)ccc45)CC3)n2)cc(OC)c1`, the growth with SR leukemia was -17% (active); in the assay with RPMI-8226 leukemia it was -27.6% (active); in the assay on OVCAR-8 ovarian, 1.09% (active); in the assay with OVCAR-5 ovarian, 30.8%; in the assay with OVCAR-4 ovarian it was 30.4%; in the assay with SK-OV-3 ovarian, 6.6% (active). Moreover, the growth in the assay on IGROV1 ovarian was 3.24% (active); in the assay on OVCAR-3 ovarian, 15%; in the assay with HS 578T breast, 24.6%; with NCI/ADR-RES ovarian, 7.19% (active); in the assay with T-47D breast, -16.6% (active); with BT-549 breast, -4.01% (active). The growth in the assay with MDA-MB-435 melanoma is 1.35% (active); in the assay with SW-620 colon, 11%; in the assay with MCF7 breast, 0.585% (active); in the assay on HCT-116 colon, 5.15% (active); in the assay with HCC-2998 colon it was 9.25% (active); in the assay on KM12 colon, 8.26% (active).

Consider `CCOC(=O)C(CCC1=NC(C)(C)CC(C)O1)C(=O)OCC` (configuration not stated), for which the growth in the assay with SR leukemia is 68.6%; in the assay with RPMI-8226 leukemia it was 111%; with OVCAR-8 ovarian it was 85.5%; in the assay with OVCAR-5 ovarian, 62.5%; with OVCAR-4 ovarian, 90.6%; in the assay on SK-OV-3 ovarian, 101%. For the same molecule, the growth in the assay on IGROV1 ovarian was 96.2%; in the assay on OVCAR-3 ovarian it was 107%; with HS 578T breast, 95.3%; in the assay with NCI/ADR-RES ovarian, 83%; in the assay on T-47D breast, 102%; with BT-549 breast it was 88.9%. In addition, the growth is 104% with MDA-MB-435 melanoma; 56.7% with SW-620 colon; 72.8% in the assay with MCF7 breast; 46% in the assay on HCT-116 colon; 98.8% in the assay with HCC-2998 colon; 94.4% in the assay on KM12 colon.

As to `O=C1/C(=C/c2ccc(O)cc2)Cc2ccc(Cl)cc21`, the growth in the assay with SR leukemia was 117%; with RPMI-8226 leukemia it was 120%; in the assay with OVCAR-8 ovarian it was 86.3%; in the assay with OVCAR-5 ovarian, 111%; in the assay with OVCAR-4 ovarian, 85.5%; in the assay on SK-OV-3 ovarian, 111%. For the same molecule, the growth is 18.8% in the assay with IGROV1 ovarian; 93% in the assay with OVCAR-3 ovarian; 95.4% in the assay with HS 578T breast; 94.2% in the assay with NCI/ADR-RES ovarian; 80.4% in the assay with T-47D breast; 59% with BT-549 breast. Moreover, the growth is 78% in the assay with MDA-MB-435 melanoma; 98.7% in the assay on SW-620 colon; 58.8% in the assay on MCF7 breast; 88.4% in the assay on HCT-116 colon; 115% in the assay with HCC-2998 colon; 87.6% with KM12 colon.

Turning to `CC(CNC(Cc1ccccc1)c1ccccc1)NC(Cc1ccccc1)c1ccccc1` (configuration not stated), the growth in the assay on SR leukemia is -19.7% (active); in the assay on RPMI-8226 leukemia it was -34.6% (active); in the assay on OVCAR-8 ovarian it was 49.5%; with OVCAR-5 ovarian, 46.3%; in the assay with OVCAR-4 ovarian, 31.7%; in the assay with SK-OV-3 ovarian it was 81.7%. In addition, the growth is 39% in the assay on IGROV1 ovarian; 47.3% in the assay on OVCAR-3 ovarian; 75.2% with HS 578T breast; 50% in the assay with NCI/ADR-RES ovarian; 14.6% with T-47D breast; 60.9% in the assay with BT-549 breast. The growth in the assay with MDA-MB-435 melanoma is 63.4%; in the assay with SW-620 colon it was 26.4%; in the assay with MCF7 breast, 8.12% (active); in the assay on HCT-116 colon, 13.2%; in the assay with HCC-2998 colon it was 20.1%; with KM12 colon, 22.2%.
